Consider 14 compounds from PubChem BioAssay.

The source made the active and inactive calls.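 The calls were made as follows, unless noted: active = inhibition at or above 50% at 10 µM; inactive = inhibition below 50%.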

The nature of assay [1]: inhibitors of TNFa-induced NFkB p65 translocation, primary screen, imaging, HUVEC, MLSMR starter and 10KST1 sets (AID 438;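 active = inhibition above 20% together with a positive visual image hit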;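 also: compound added about 3h40 before a 20 min TNFalpha stimulation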;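 as to inhibition: signal is the nuclear over cytoplasmic p65 intensity ratio per well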). To be noted: HUVEC TNFa-induced p65 nuclear translocation; cell count: measured here: nuclei count (cytotoxicity indicator), at 2.08 µM; inhibition: at 2 µM, stronger effect = higher value, 0% TNFa-plus-vehicle, 100% no-TNFa wells.
Assay [2] can be described thus: reduction of polyQ htt aggregates in cells – imaging, exon1htt(103Q)mCFP cells, high-content imaging, primary screen (AID 483;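 active = visual image review flags a hit and inhibition of aggregation exceeds 20%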;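 also: compound exposure lasted 3 days before fixation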;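 as to nuclei count: percent of the per-plate median nuclei count of sample wells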). The conditions noted are these: exon1htt(103Q)mCFP cell line, aggregate imaging, at 2 µM; inhibition of aggregation: stronger effect = higher value; nuclei count: measured here: cell count, toxicity.
Assay [3] can be described thus: endothelial E-selectin expression blockers – imaging, HUVEC, immunofluorescence, MLSMR starter and 10KST1 sets, primary screen (AID 487;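 active = visually confirmed hit in the image check and inhibition above 20%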;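 as to inhibition: signal is fraction of cell area covered by stained E-selectin grains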;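 as to nuclei count: 100% = median nuclei count of all wells on the same plate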). To be noted: HUVEC TNFalpha-induced E-selectin immunofluorescence imaging, at 2 µM; inhibition: stronger effect = higher value; nuclei count: measured here: cell number, toxicity.
Assay [4] deals with Voltage-gated potassium channel subunit beta-2 (Rattus norvegicus) (UniProt P62483). As to the kind of experiment: inhibitors of rat Kvbeta2 reductase activity – biochemical, NADPH fluorescence, primary screen (AID 622;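 active = fluorescence slope higher than the sample average by over 3 SD, cut at about -0.22 in these data, passing the limit was not always enough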;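 also: slope of raw intensity against log time taken from 70 to 1610 s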). The conditions noted are these: recombinant KvBeta, 4-cyanobenzaldehyde reduction, at 10 µM, stronger effect = higher value.
Chain of Voltage-gated potassium channel subunit beta-2 (Rattus norvegicus) (P62483 whole entry, looked up): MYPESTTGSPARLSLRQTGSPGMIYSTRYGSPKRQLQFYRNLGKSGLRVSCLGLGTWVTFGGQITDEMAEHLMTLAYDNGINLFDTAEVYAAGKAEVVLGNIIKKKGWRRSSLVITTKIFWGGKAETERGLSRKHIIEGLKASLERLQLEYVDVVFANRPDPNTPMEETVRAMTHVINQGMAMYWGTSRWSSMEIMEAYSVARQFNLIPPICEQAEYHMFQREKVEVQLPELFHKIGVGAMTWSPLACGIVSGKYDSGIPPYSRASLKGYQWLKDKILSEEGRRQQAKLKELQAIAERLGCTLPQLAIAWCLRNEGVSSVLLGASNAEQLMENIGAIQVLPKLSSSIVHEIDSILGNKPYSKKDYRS
Assay [5] has the same target. As to the kind of experiment: enhancers of rat Kvbeta2 NADPH turnover – biochemical, NADPH fluorescence, primary screen (AID 623;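 active = NADPH fluorescence slope more negative than the mean of all samples by about 3 SD, 99.7% confidence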;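 also: fluorescence intensity change per second fitted from 20 to 320 s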). The conditions noted are these: Recombinant KvBeta, NADPH fluorescence decrease slope, 10 min; at 10 µM; stronger effect = lower value.
The target in assay [6] is Alpha-2C adrenergic receptor (Homo sapiens) (UniProt P18825). The assay can be described thus: compounds altering alpha2C-coupled GIRK flux – cell-based, HEK293 alpha2C/GIRK1/2, thallium flux, primary screen (AID 624;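 active = fluorescence slope after compound addition differing from the mean of all screened samples at 99.7% confidence, in either direction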;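 also: slope of fluorescence ratio to pre-addition baseline per second over 15 to 24 s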). To be noted: thallium flux BTC fluorescence, at 10 µM, actives lie on both sides.
Chain of Alpha-2C adrenergic receptor (Homo sapiens) (P18825 whole entry, looked up): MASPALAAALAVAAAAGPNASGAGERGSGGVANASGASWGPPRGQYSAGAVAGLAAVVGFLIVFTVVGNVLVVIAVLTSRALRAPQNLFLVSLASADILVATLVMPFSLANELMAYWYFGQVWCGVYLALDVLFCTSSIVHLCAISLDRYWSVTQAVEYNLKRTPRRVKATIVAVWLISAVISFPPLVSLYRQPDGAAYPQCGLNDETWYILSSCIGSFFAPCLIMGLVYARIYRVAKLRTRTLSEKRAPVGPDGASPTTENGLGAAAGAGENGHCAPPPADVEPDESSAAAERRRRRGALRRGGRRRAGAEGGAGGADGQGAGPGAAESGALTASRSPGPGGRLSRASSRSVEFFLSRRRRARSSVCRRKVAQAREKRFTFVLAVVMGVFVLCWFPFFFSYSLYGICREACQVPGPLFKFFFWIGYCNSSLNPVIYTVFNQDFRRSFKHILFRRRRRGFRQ
Assay [7] in a line: blockers of RIG-like receptor reporter activation – cell-based, Sendai virus stimulus, luciferase, 10K MLSCN set, TLR/RLR signaling modifier project, primary screen (AID 602276).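 Also: firefly luciferase from ISG56 promoter only with Renilla not read in this screen; 0% = Sendai virus plus DMSO and 100% = medium plus DMSO without virus.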 To be noted: HEK293 RL24 IRF3 luciferase reporter, at 10 µM, stronger effect = higher value.
Assay [8] is described as follows: TLR3 IRF3 reporter activation blockers – cell-based, poly I:C stimulus, luciferase, 10K MLSCN set, primary screen (AID 602277;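 active = inhibition of the reporter signal at or above 50%; inactive = inhibition below 50%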). The conditions noted are these: HEK293-TLR3 RL24 IRF3 luciferase reporter, at 10 µM, stronger effect = higher value.

In the case of `O=P(O)(CCc1ccccc1)CN1CCCCC1`, the cell count in assay [1] was 446. The inhibition is -6.3% (inactive) in assay [1], -137% (inactive) in assay [3], -8.42% (inactive) in assay [7] and -0.191% (inactive) in assay [8]. Moreover, the inhibition of aggregation in assay [2] is -8.7% (inactive). The nuclei count in assay [2] was determined as 100%; in assay [3], 108%. Moreover, in assay [4], the fluorescence slope is -0.419 (inactive). Moreover, the NADPH fluorescence slope in assay [5] was 5e-05 (inactive). Moreover, the slope in assay [6] was 0.00723 (inactive).
With `CCOC(=O)N1CCN(C(=O)CSc2nnc(-c3cccc(Cl)c3)o2)CC1`, the cell count in assay [1] was found to be 543. The inhibition was 11.7% (inactive) in assay [1], -3.2% (inactive) in assay [3], 0.178% (inactive) in assay [7] and 18.7% (inactive) in assay [8]. In assay [2], the inhibition of aggregation is -117% (inactive). The nuclei count in assay [2] was 10.5%; in assay [3] it was 96%. Moreover, the fluorescence slope in assay [4] was -0.494 (inactive). Further, in assay [5], the NADPH fluorescence slope was -0.000158 (inactive). In addition, the slope in assay [6] is 0.00621 (inactive).
For `Cc1ccc(N2CCN(S(=O)(=O)N(C)C)CC2)c(C)c1`, in assay [1], the cell count worked out at 393. In addition, the inhibition in assay [1] is -2.4% (inactive); in assay [3] it was -55.1% (inactive); in assay [7], 2.52% (inactive); in assay [8] it was 4.97% (inactive). Besides, the inhibition of aggregation in assay [2] was 23.9% (inactive). For the same compound, the nuclei count in assay [2] stood at 75.5%; in assay [3] it was 107%. Also, the fluorescence slope in assay [4] was -0.559 (inactive). The NADPH fluorescence slope in assay [5] was -3.5e-06 (inactive). Moreover, the slope in assay [6] was 0.00671 (inactive).
For the compound `CCCN1CCN(CCCNC(=O)C2CCCN(c3nc4ccc(OCC)cc4s3)C2)CC1` (centres undefined), the cell count in assay [1] came to 513. Besides, the inhibition in assay [1] was -14% (inactive); in assay [3], -18.5% (inactive); in assay [7], -9.58% (inactive); in assay [8] it was -10.2% (inactive). For the same compound, the inhibition of aggregation in assay [2] was 23.6% (inactive). Also, the figures for the nuclei count in assay [2] and in assay [3] were 121% and 119%, respectively. In assay [4], the fluorescence slope is -0.398 (inactive). For the same compound, the NADPH fluorescence slope in assay [5] is -4.5e-05 (inactive). Besides, in assay [6], the slope is 0.00402 (inactive).
For `Cc1cc(C)n(-c2nc3c(c(=O)[nH]c(=O)n3C)n2Cc2ccc(F)cc2)n1`, the cell count in assay [1] stood at 402. Further, the inhibition is 1.3% (inactive) in assay [1], -7.5% (inactive) in assay [3], 13% (inactive) in assay [7] and 13.7% (inactive) in assay [8]. Besides, the inhibition of aggregation in assay [2] was -21.6% (inactive). The nuclei count in assay [2] came to 94.4%; in assay [3], 102%. The fluorescence slope in assay [4] is -0.324 (inactive). The NADPH fluorescence slope in assay [5] is -3.8e-05 (inactive). Further, the slope in assay [6] was 0.00739 (inactive).
Take `CCOC(=O)c1sc(NC(=O)CSc2nnc(-c3ccc(OC)cc3)n2CCOC)nc1C`: the cell count in assay [1] worked out at 633. Besides, the inhibition was 12.1% (inactive) in assay [1], -89.1% (inactive) in assay [3], 13.8% (inactive) in assay [7] and 24.5% (inactive) in assay [8]. Besides, in assay [2], the inhibition of aggregation was 12.9% (inactive). Moreover, the figures for the nuclei count in assay [2] and in assay [3] were 88.1% and 140%, respectively. The fluorescence slope in assay [4] was -0.481 (inactive). Besides, the NADPH fluorescence slope in assay [5] is 1.3e-05 (inactive). Further, in assay [6], the slope was 0.00672 (inactive).
As for `CCOCCCNC(=O)CN1CCN(Cc2ccccc2C)C1=O`, the cell count in assay [1] amounted to 600. Besides, the inhibition was -4.4% (inactive) in assay [1], -42% (inactive) in assay [3], -1.33% (inactive) in assay [7] and 19.7% (inactive) in assay [8]. Besides, the inhibition of aggregation in assay [2] was -25.9% (inactive). For the same compound, the figures for the nuclei count in assay [2] and in assay [3] were 108% and 117%, respectively. For the same compound, in assay [4], the fluorescence slope is -0.574 (inactive). The NADPH fluorescence slope in assay [5] was -5.1e-05 (inactive). Also, the slope in assay [6] was 0.00699 (inactive).
For the compound `Cc1cccc(CCNC(=O)CCc2nc(-c3ccccc3F)no2)c1`, the cell count in assay [1] amounted to 357. Moreover, the inhibition in assay [1] was 2.8% (inactive); in assay [3], -2.7% (inactive); in assay [7], -0.595% (inactive); in assay [8], 2.35% (inactive). In addition, the inhibition of aggregation in assay [2] is -1.1% (inactive). Also, the nuclei count in assay [2] was found to be 101%; in assay [3], 114%. For the same compound, the fluorescence slope in assay [4] is -0.415 (inactive). Further, in assay [5], the NADPH fluorescence slope was -2.4e-05 (inactive). The slope in assay [6] is 0.00305 (inactive).
On to `CCOC(=O)N1CCN(C(=O)CSc2ncnc3ccccc23)CC1`, for which the cell count in assay [1] is 747. In addition, the inhibition in assay [1] was -1.6% (inactive); in assay [3] it was -10.3% (inactive); in assay [7] it was 1.11% (inactive); in assay [8], -8.53% (inactive). Also, the inhibition of aggregation in assay [2] is -8.8% (inactive). Further, the nuclei count in assay [2] came to 120%; in assay [3], 115%. Besides, in assay [4], the fluorescence slope was -0.525 (inactive). Further, in assay [5], the NADPH fluorescence slope was -2.4e-05 (inactive). Moreover, the slope in assay [6] is 0.00632 (inactive).
As to `Cc1ccc(CCNC(=O)C2CCC(=O)N2C2CCCC2)cc1` (centres undefined), the cell count in assay [1] was 703. Besides, the inhibition in assay [1] was -1.3% (inactive); in assay [3], 16.9% (inactive); in assay [7], 1.44% (inactive); in assay [8], 10.9% (inactive). The inhibition of aggregation in assay [2] is 6.9% (inactive). In addition, the nuclei count in assay [2] is 97.5%; in assay [3], 97.7%. Moreover, the fluorescence slope in assay [4] was -0.493 (inactive). In assay [5], the NADPH fluorescence slope was -4.7e-05 (inactive). Also, the slope in assay [6] is 0.0072 (inactive).
Regarding `CCOc1ccccc1C(=O)N1CCN(c2cccc(Cl)c2)CC1`, the cell count in assay [1] is 460. The inhibition is 24.4% (active) in assay [1], -294% (inactive) in assay [3], 9.54% (inactive) in assay [7] and 87.8% (active) in assay [8]. The inhibition of aggregation in assay [2] was -20.9% (inactive). Also, the figures for the nuclei count in assay [2] and in assay [3] were 4% and 104%, respectively. For the same compound, in assay [4], the fluorescence slope is -0.614 (inactive). The NADPH fluorescence slope in assay [5] is -5.4e-05 (inactive). Moreover, in assay [6], the slope is 0.00344 (inactive).
Turning to `O=C(CSc1nc(N2CCCCC2)nc(N2CCCCC2)n1)Nc1nccs1`, in assay [1], the cell count was determined as 280. The inhibition is -7% (inactive) in assay [1], -32.8% (inactive) in assay [3], 1.6% (inactive) in assay [7] and 52.4% (active) in assay [8]. In assay [2], the inhibition of aggregation is 5.5% (inactive). The nuclei count in assay [2] turned out to be 96.9%; in assay [3], 72.8%. The fluorescence slope in assay [4] is -0.531 (inactive). Also, in assay [5], the NADPH fluorescence slope was 7.9e-06 (inactive). Moreover, the slope in assay [6] is 0.00662 (inactive).
Regarding `CCOC(=O)c1c(C)[nH]c(C(=O)CSc2nc3ccccc3o2)c1C`, the cell count in assay [1] came out at 479. The inhibition in assay [1] is 10.6% (inactive); in assay [3], 28.7% (inactive); in assay [7], -1.31% (inactive); in assay [8], 0.358% (inactive). Moreover, the inhibition of aggregation in assay [2] was -23.1% (inactive). For the same compound, the figures for the nuclei count in assay [2] and in assay [3] were 107% and 94.5%, respectively. The fluorescence slope in assay [4] was -0.3 (inactive). For the same compound, the NADPH fluorescence slope in assay [5] is 1.8e-05 (inactive). Moreover, the slope in assay [6] is 0.00682 (inactive).
For `O=c1sc(Nc2ccccc2)nc2ccsc12`, in assay [1], the cell count stood at 323. Further, the inhibition is -9.8% (inactive) in assay [1], -36.8% (inactive) in assay [3], -17.1% (inactive) in assay [7] and -57.8% (inactive) in assay [8]. In assay [2], the inhibition of aggregation was -0.2% (inactive). In addition, the nuclei count in assay [2] came to 91.4%; in assay [3] it was 122%. Further, the fluorescence slope in assay [4] is -0.334 (inactive). Also, the NADPH fluorescence slope in assay [5] is -2.1e-05 (inactive). Further, the slope in assay [6] is 0.00308 (inactive).
